Screening data (PubChem)
Compounds with a hit are over-represented: about 2.7% of the library has one in this group of screens.
A549 viability: A549 cytotoxicity, counter-screen for Nrf2 inhibitors; A549 ARE-Fluc cells, CellTiter-Fluor viability, 18-24 h; Potency, µM (doses to about 46 µM), for inactives: at the highest dose activity change, negative = cytotoxicity, most hits filed as inhibitors; 390,000 compounds, 0.16% hits; AID 504648; also: potency is read from the fitted curve at half-maximal effect; % is scaled to controls: 0 for no effect and ±100 for the full control effect
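A549 ARE-Fluc cells in 5% FBS OPTI-MEM, 5000 cells/well, rested 2 h then exposed to compounds in concentration-response for 18-24 h at 37 °C. Viability by CellTiter-Fluor fluorescence (Ex 405/Em 525) after 30 min; luciferase luminescence (BugLite, 15 min, RT) read afterwards.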
ALOX12 inh: ALOX12 (human) lipoxygenase inhibition. P18054. purified 12hLO, xylenol orange hydroperoxide absorbance. Potency, µM (series often up to 108 µM), for the others: at the highest dose activity change, negative = inhibition, actives largely listed as inhibitors. 580,000 compounds, 1.1% hits. AID 1671190; also: potency is read from the fitted curve at half-maximal effect; % is scaled to controls: 0 for no effect and ±100 for the full control effect
Target sequence (P18054 whole entry, looked up): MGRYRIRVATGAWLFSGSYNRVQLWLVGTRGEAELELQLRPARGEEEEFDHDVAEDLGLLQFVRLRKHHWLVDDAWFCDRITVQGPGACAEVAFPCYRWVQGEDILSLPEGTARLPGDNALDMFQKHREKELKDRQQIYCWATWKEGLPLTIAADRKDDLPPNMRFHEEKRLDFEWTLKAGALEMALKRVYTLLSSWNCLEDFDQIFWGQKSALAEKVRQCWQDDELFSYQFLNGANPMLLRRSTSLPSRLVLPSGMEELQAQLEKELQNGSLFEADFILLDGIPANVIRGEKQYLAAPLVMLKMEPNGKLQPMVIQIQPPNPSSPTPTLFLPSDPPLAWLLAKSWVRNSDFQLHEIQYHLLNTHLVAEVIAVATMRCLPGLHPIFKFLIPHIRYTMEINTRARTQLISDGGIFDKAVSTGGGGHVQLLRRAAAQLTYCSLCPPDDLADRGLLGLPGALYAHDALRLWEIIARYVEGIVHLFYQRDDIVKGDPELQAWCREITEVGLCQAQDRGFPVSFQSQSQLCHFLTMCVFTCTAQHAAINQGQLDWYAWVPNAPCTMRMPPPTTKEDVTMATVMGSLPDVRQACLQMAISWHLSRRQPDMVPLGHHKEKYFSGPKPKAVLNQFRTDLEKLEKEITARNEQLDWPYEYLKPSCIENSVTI
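Purified human 12hLO (150 nM final) in 25 mM Hepes, 0.01% Triton X-100, pH 7.0 was preincubated 15 min at room temperature with compound. Then 40 uM arachidonic acid was added, 30 min. Hydroperoxide was read by Fe-XO absorbance ratio 573/405 nm.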
LDHA block: LDHA (human) enzyme inhibition; activity change, % (values are at about 110 or 230 µM); AID 1347041; 480,000 compounds, 0.15% hits; P00338; purified LDHA, NADH/diaphorase-resazurin fluorescence; stronger effect = lower value; in the data active = activity change below about -30%; inconclusive = mostly about -25% to -30%;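 also: plate controls were DMSO wells for no effect and wells without enzyme for full effect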
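Human LDH5 at 2 nM final in Tris HCl pH 7.4 with 0.06 mM NADH and 0.2 mM pyruvate, reacted 5 minutes at room temperature. Remaining NADH coupled via diaphorase/resazurin; resorufin fluorescence read at 0 and 20 minutes, normalized to enzyme-free and DMSO wells.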
ERG Ets-DNA blk: inhibitors of human ERG Ets domain-DNA interaction. P11308. fluorescence polarization, His-ERG Ets domain / labelled DNA. Potency, µM (highest dose often 76.9 µM), for inactives: top-dose FP activity, negative = inhibition, most hits filed as inhibitors. 370,000 compounds, 0.028% hits; active = well fitted inhibition curve with a large enough effect in the polarisation, with a control signal flat; inconclusive = small, poorly fitted or top-dose-only effect, or effect the other way, or a change in a side signal; inactive = no such curve, though single readings can be large or run the other way; the % refers to the polarisation;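 also: polarization taken with two DNA probes labelled with fluorescein and Texas red; potency is read from the fitted curve at half-maximal effect; % of control where 0% means no effect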
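His-tagged ERG Ets domain (1 uM in the protein solution; 300mM KCl, 50mM Tris-HCl, 1mM EDTA, 1mM DTT, pH 7.5) received compound, then a probe mix of 5 nM fluorescein-DNA and 100nM Texas-615-DNA. Fluorescence polarization was read for both dyes.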
Nrf2 block: blocks Nrf2 signaling; 360,000 compounds, 2.1% hits; Potency, µM (highest dose often 46 µM), for inactives: at the top dose activity change, negative = inhibition, usual class: inhibitors; A549 ARE-Fluc reporter, luciferase luminescence, 18-24 h; also: potency is read from the fitted curve at half-maximal effect; % is scaled to controls: 0 for no effect and ±100 for the full control effect; nearly all actives have a fitted effect of over 60% in size
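A549 ARE_Fluc cells (5000/well, 5% FBS OPTI-MEM) pre-incubated 2 h, then treated with compounds 18-24 h at 37C/5% CO2 in concentration-response. CellTiter-Fluor viability read first; BugLite luciferase luminescence after 15 min at room temperature gives Nrf2 activity.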
Nrf2 activator: activates Nrf2 signaling; AREc32 ARE-luciferase reporter (MCF7-derived line), luminescence, 24 h; Potency, µM (highest dose often 46.1 µM), inactives show at the top dose activation, hits mostly activators; 410,000 compounds, 0.31% hits; AID 624171; also: potency is read from the fitted curve at half-maximal effect; % of control where 0% means no effect; nearly all actives have a fitted effect of over 65% in size
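AREc32_Fluc, 1000 cells/well, OPTI-MEM + 5% FBS, o/n 37 deg C 5% CO2; 23 nL cpd by pin tool, 24 hr; Steady-Glo 30 min RT, luminescence.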
An asterisk follows results filed as active; ? = inconclusive; / = no result given; ! = not active in a repeat; [ ] = another dose, or the depositor's remark. Unless noted, calls follow the shape of the dose curve; as a rule, active = well fitted curve in the direction sought with a large enough effect; inconclusive = small, poorly fitted or top-dose-only effect, or another doubt; inactive = no such curve, though single readings can be large; an effect the other way counts as inactive or inconclusive.

SMILES	A549 viability	ALOX12 inh	LDHA block	ERG Ets-DNA blk	Nrf2 block	Nrf2 activator
COc1ccc2cc(C(=O)NC(CC(C)C)C(=O)O)ccc2c1 (stereo not given)	/	?	-17	/	/	/
S=C(NCCNc1c(Cl)c(Cl)c(Cl)c(Cl)c1Cl)Nc1ccccc1	/	13µM*	1	/	/	/
CCOC(=O)c1ccccc1NC(=O)c1cccs1	-11%	1%	-3	-11%	-23%	0%
O=C(OCc1noc(-c2ccco2)n1)c1cncc(Br)c1	/	7%	-2	/	/	/
COc1ccc2cc(C(=O)NC(CN(C)C)c3ccccc3)[nH]c2c1 (stereo not given)	/	?	12	/	/	/
COc1cc(/C=C2\CCc3ccccc3C2=O)cc(OC)c1OC	5%	11%	-1	5%	-28%	?
S=C(N/N=C1/CCCCc2ccccc21)NC1CCCCC1	/	45µM*	5	/	/	/
Cn1c(=O)c2c(ncn2CCC(=O)Nc2c(Cl)cccc2Cl)n(C)c1=O	/	-33%	-3	/	/	/
O=C(N/N=C/c1c[nH]c2ccccc12)c1cc(-c2ccc(-c3ccccc3)cc2)n[nH]1	18µM*	?	-6	-3%	?	18%
O=S(=O)(NNc1ccc(Cl)nn1)c1ccc(F)cc1	3%	1.3µM*	15	-18%	1%	6%
O=S(=O)(N[C@H]1CO[C@H]2[C@@H]1OC[C@@H]2n1cc(-c2ccccn2)nn1)c1cccs1	/	63µM*	/	/	/	/
O=C(Cc1cccs1)Nc1cccc(-c2nnc(-c3ccco3)o2)c1	-4%	1%	-13	5%	-14%	4%
COc1ccccc1NC(=O)c1ncoc1-c1ccc(OC)c(OC)c1	/	-9%	8	/	/	/
O=C(N/N=C/c1ccccc1C(=O)O)c1ccc(COc2cccc3cccnc23)cc1	5%	-29%	-6	-1%	1%	0%
O=C(Nc1ccc(F)cc1F)N1CCCN(c2ccc([N+](=O)[O-])cn2)CC1	-18%	146%	10	-4%	?	-1%
Nc1nccnc1C(=O)NCc1ncc(-c2ccccc2)o1	/	35%	4	/	/	/
COc1ccc(C2=Nc3ccccc3N(C(=O)c3ccc(C)cc3)C2C(=O)Nc2c(C)cccc2C)cc1 (stereo not given)	/	0.79µM*	-1	/	/	/
NS(=O)(=O)c1ccc(NC(=S)Nc2ccc(S(=O)(=O)Nc3nccs3)cc2)cc1	/	-24%	-4	/	/	0%
CC(=O)Nc1ccc(Nc2nc(-c3sc(C)nc3C)cs2)cc1	-15%	16µM*!	-10	-2%	?	6%
CC(C)CCN1CCCC2(C1)C(=NC1CCCC1)NC(=O)N2c1cc(F)cc(F)c1 (stereo not given)	/	-29%	/	/	/	/
O=C(Nc1nc2ccccc2n1Cc1ccccc1)c1ccco1	-14%	-5%	-1	3%	16µM*	0%
Cc1ccc(-n2nc3cc(C)c(N)cc3n2)cc1	-4%	45µM*	7	0%	?	2%
Cc1ccccc1-c1nnc(-c2cccs2)o1	3%	27%	-10	-14%	99%	11µM*
CCc1nnc(NC(=O)c2ccc(S(=O)(=O)N3CCCCCC3)cc2)s1	?	99%[57.4 µM]	-14	-1%	-11%	0%
Cc1cc(C)cc(C(=O)NCC(=O)N2CCN(c3cccc(Cl)c3)CC2)c1	-20%	?	0	3%	21µM*	0%
SMILES	A549 viability	ALOX12 inh	LDHA block	ERG Ets-DNA blk	Nrf2 block	Nrf2 activator
S=C(N/N=C1\CCCCC1C1CCCCC1)Nc1ccccc1 (stereo not given)	/	16µM*	-7	/	/	/
COC(=O)c1cc(NC(=O)c2cccc(C(F)(F)F)c2)c(=O)oc1C/C=N/OCc1cccc(Cl)c1Cl	-1%	?	13	7%	-10%	13µM*
O=C(Nc1ccc(Cc2ccncc2)cc1)c1ccc(S(=O)(=O)N2CCCC2)cc1	-20%	9%	-1	3%	16µM*	2%
COC(=O)C1(NC(=O)c2ccc(OC)c(OC)c2)CCCCC1	/	3%	0	/	/	/
O=C(c1ccc2c(=O)n3c(nc2c1)CCCCC3)N1CCN(C(c2ccccc2)c2ccccc2)CC1	-17%	8%	-1	-5%	21µM*	-1%
CCCCn1nnnc1C1(C)CCC(=O)N1c1ccc(N2CCOCC2)cc1 (stereo not given)	/	-1%	5	/	/	0%
COc1ccccc1NS(=O)(=O)c1ccc(Cl)c(NC(=S)NC(=O)C2CCCC2)c1	-4%	?	-1	-12%	?	3%
CC(=O)Nc1ccc(-c2csc(Nc3cccc4ccccc34)n2)cc1	/	?	-4	/	/	/
COc1ccccc1CNC(=O)c1ccc2nc3[nH]c4ccccc4c3nc2c1	?	-16%	-3	-1%	15µM*	26%
CC(C)c1ccc(C2C3=C(CC(C)(C)CC3=O)NC3=C2C(=O)c2ccccc23)cc1 (stereo not given)	16µM*	?	-7	-9%	23µM*	0%
Cc1ccc(CC(=O)NCc2cccs2)cc1	/	?	-2	/	/	/
COc1ccc2nc(SC3CC(=O)N(c4ccc(C)c(C)c4)C3=O)nc(C)c2c1 (stereo not given)	/	-7%	9	/	/	/
O=[N+]([O-])c1ccc2nonc2c1Nc1cc(Cl)ccc1Cl	/	?	12	/	/	/
O=C(OCn1ncc(Cl)c(Cl)c1=O)c1ccccc1Cl	/	-34%	-15	-16%	23µM*	?
COc1ccc(-c2ccnc3nc(-n4cccc4)nn23)cc1	-9%	10%	8	-3%	?	1%
Cc1oc2cc(OCC(=O)O)ccc2c(=O)c1Oc1ccccc1Br	/	32µM*	-3	/	/	/
Cc1ccc(S(=O)(=O)Nc2ccc3c(c2)n(C)c(=O)n3C)cc1	4%	-2%	3	3%	?	18%
Cc1cc(C2=NNC(=Nc3ccccc3)SC2)c(C)n1CC1CCCO1 (stereo not given)	/	-21%	-36*	/	/	/
COc1ccc(-c2cc(C(=O)N3CCC(C(N)=O)CC3)c3ccccc3n2)cc1OC	/	?	-1	/	/	/
Cc1ccc(NC(=O)c2cc(N3C(=O)C=CC3=O)ccc2N2CCOCC2)cc1	1%	10µM*	-10	5%	?	10%
